This excerpt belongs to a sample that is enriched for hits.
HT1080-NT tox: kills 2HG-producing HT-1080-NT fibrosarcoma cells. hit rate 1.6% among 360,000. HT-1080-NT fibrosarcoma viability, CellTiter-Glo ATP luminescence, 48 h. Potency, µM (highest dose often 46.1 µM), for inactives: at the highest dose activity, negative = less viability, usual class: cytotoxic;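 note: NT is the 2HG producing partner of a matched IDH1 knockdown line; potency is the fitted concentration of half-maximal effect; 0% = DMSO-treated cells and -100% = media-only wells without cells; nearly all actives have a fitted effect of over 55% in size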
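Toxicity toward the 2HG-producing NT line was scored as %Activity, normalised to DMSO and no-cell wells, from CellTiter-Glo luminescence after 48 hours' treatment.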
IL-1B inflam inh: inflammasome signaling inhibition, IL-1 beta readout | THP-1 LPS/ATP IL-1B secretion, AlphaLISA, 16 h; stronger effect = lower value | activity change, % at 57.5 µM | hit rate 4.7% among 360,000; in the data active = activity change below about -50%; inconclusive = mostly about -30% to -49%
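Secreted IL-1B measured by AlphaLISA bead assay after 16 h compound exposure of THP-1 cells; compounds (final up to 57.5 uM) added 1 h before LPS (250 ng/mL) and ATP (1.25 mM) stimulation; lower signal means less secretion.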
TDP1 cell CPT: growth inhibition of DT40 Tdp1-/-;hTDP1 cells with camptothecin (screen for TDP1 inhibitors). chicken DT40 Tdp1-/-;hTDP1 cells + 20 nM CPT, ATP luminescence, 48 h. Potency, µM (top dose mostly 46.2 µM), inactives show at the highest dose activity change, negative = growth inhibition, hits mostly inhibitors. hit rate 12% among 420,000. AID 686979; note: potency is the fitted concentration of half-maximal effect; nearly all actives have a fitted effect of over 55% in size
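Chicken DT40 Tdp1-/- cells complemented with human TDP1, 400 cells/well, exposed to compounds plus 20 nM camptothecin for at least 48 h at 37 C; viability read as ATP content by CellTiter-Glo luminescence.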
12-LOX inh: ALOX12 (human) lipoxygenase inhibition; P18054; purified 12hLO, xylenol orange hydroperoxide absorbance; Potency, µM (titrated, usually from 108 µM), for the others: at the top dose activity change, negative = inhibition, most hits filed as inhibitors; hit rate 1.1% among 580,000; note: potency is the fitted concentration of half-maximal effect
Target sequence (P18054 whole entry, looked up): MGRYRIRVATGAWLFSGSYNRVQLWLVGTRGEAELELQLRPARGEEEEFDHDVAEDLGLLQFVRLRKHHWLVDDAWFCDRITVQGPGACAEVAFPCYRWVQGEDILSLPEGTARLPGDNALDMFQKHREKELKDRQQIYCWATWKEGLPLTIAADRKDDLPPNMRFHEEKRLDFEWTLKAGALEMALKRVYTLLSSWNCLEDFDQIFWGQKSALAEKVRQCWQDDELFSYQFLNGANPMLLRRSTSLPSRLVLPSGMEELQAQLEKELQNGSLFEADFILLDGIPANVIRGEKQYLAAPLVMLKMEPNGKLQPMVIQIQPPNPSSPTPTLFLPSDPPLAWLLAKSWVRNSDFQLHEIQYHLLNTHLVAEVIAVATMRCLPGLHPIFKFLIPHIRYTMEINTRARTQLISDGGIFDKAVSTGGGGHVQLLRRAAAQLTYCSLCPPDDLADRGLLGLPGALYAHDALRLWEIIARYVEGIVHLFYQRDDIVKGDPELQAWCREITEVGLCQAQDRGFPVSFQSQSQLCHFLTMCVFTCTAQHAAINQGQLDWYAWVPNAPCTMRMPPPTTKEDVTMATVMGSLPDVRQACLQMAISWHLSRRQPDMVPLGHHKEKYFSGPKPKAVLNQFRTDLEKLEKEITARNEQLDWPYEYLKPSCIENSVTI
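Purified human 12hLO at 150 nM in 25 mM Hepes, 0.01% Triton X-100, pH 7.0, preincubated 15 min at room temperature with compound. Reaction started with 40 uM arachidonic acid, 30 min at room temperature. Hydroperoxide measured by Fe-xylenol orange, 573/405 nm absorbance ratio.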
TDP1 cell noCPT: qHTS for Inhibitors of human tyrosyl-DNA phosphodiesterase 1 (TDP1): qHTS in cells in absence of CPT. AID 686978, 2013. Potency, µM (series often up to 46.2 µM), for inactives: top-dose activity change, negative = growth inhibition, most hits filed as inhibitors. hit rate 15% among 420,000. DT40 Tdp1-/- hTDP1 cells, no CPT, ATP luminescence, 48 h; note: potency is the fitted concentration of half-maximal effect; nearly all actives have a fitted effect of over 55% in size
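Camptothecin absent (DMSO only). Human TDP1-complemented DT40 knockout cells, 400 cells/well, 37 °C for minimum 48 hr; ATP measured via CellTiter-Glo, 30 min dark incubation, luminescence.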
HT1080 IDH1KD tx: toxicity to HT-1080 IDH1 knockdown cells (counter line); HT-1080 IDH1 knockdown viability, ATP luminescence, 48 h; Potency, µM (titrated, usually from 46.1 µM), for the others: at the highest dose activity, negative = toxicity, hits mostly cytotoxic; hit rate 2% among 360,000; AID 686971;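 note: potency is the fitted concentration of half-maximal effect; 0% = DMSO wells and -100% = cell-free medium wells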
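HT-1080-IDH1KD cells (IDH1 knocked down), 750/well in RPMI with 5% FBS, treated with compound 48 h at 37 degrees C. Viability by CellTiter-Glo luminescence, normalised to DMSO and no-cell wells; concentration-response curves classed.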
Numbers without * were called inactive; ! = a repeat was not active; [ ] = remark or other dose. Unless noted, calls come from the whole dose curve; as a rule, active = well fitted curve in the direction sought with a large enough effect; inconclusive = small, poorly fitted or top-dose-only effect, or another doubt; inactive = no such curve, though single readings can be large; an effect the other way counts as inactive or inconclusive. Unless noted, % is set by controls: 0 for no effect and ±100 for the full control effect.

For COc1cc(-c2cc(-c3nnco3)c3ccccc3n2)cc(OC)c1OC the results were HT1080-NT tox -15.9%, IL-1B inflam inh inconclusive, TDP1 cell CPT inconclusive, 12-LOX inh 0.0%, TDP1 cell noCPT 7.31µM* and HT1080 IDH1KD tx -16.6%.
`CS(=O)(=O)N1CCN(C(C(=O)O)c2c[nH]c3ccccc23)CC1` (stereo unspecified) gave 12-LOX inh -6.3%.
For C=C1[C@@H](O)CN(Cc2ccc(OC)cc2)S1(=O)=O the results were TDP1 cell CPT inconclusive and TDP1 cell noCPT 17.8µM*.
Screening Cn1c(NCCc2ccncc2)nc2cc(-c3ccccc3)sc2c1=O returned HT1080-NT tox -6.2%, IL-1B inflam inh -23.5, TDP1 cell CPT 25.9µM*, 12-LOX inh -4.5%, TDP1 cell noCPT inconclusive and HT1080 IDH1KD tx 21.1%.
For O=C(Nc1ccc(Br)cn1)c1cccc2ccccc12 the results were HT1080-NT tox 2.91µM*, IL-1B inflam inh -9.1, TDP1 cell CPT 2.06µM*, 12-LOX inh 0.0%, TDP1 cell noCPT 2.06µM* and HT1080 IDH1KD tx 5.8µM*.
CCc1ccc(NS(=O)(=O)c2ccc(C(=O)N(C)C)s2)cc1 was read as TDP1 cell CPT 18.4µM*, 12-LOX inh -19.3% and TDP1 cell noCPT 14.6µM*.
For CCCS(=O)(=O)N1CCC(Oc2ccccc2-c2nc(-c3ccncc3)no2)C1 (stereo unspecified) the results were 12-LOX inh 0.4%.
Cc1cccc(/C=N/NC(=O)c2ccc(NC(=O)c3ccc(Cl)cc3)cc2)n1 was read as HT1080-NT tox 18.4µM*, IL-1B inflam inh 47.8, TDP1 cell CPT inconclusive, 12-LOX inh 1.4%, TDP1 cell noCPT inconclusive and HT1080 IDH1KD tx 18.4µM*.
For COc1ccc(S(=O)(=O)N2CCOCC2)cc1NC(=O)c1ccc(S(=O)(=O)N2CCCCC2)cc1 the results were HT1080-NT tox 1.5%, IL-1B inflam inh -15.5, TDP1 cell CPT 11.6µM*, 12-LOX inh 22.4%, TDP1 cell noCPT inconclusive and HT1080 IDH1KD tx 2.6%.
Screening O=C(CC1CCN(C(=O)c2ccccc2F)C1)NC1CC1 (stereo unspecified) returned 12-LOX inh 32.9%.
Screening COC(=O)\C(C(C)=O)=C(/C=C/C=C/C=C/N(C)C)N(C)C returned HT1080-NT tox 10.6%, IL-1B inflam inh 10.3, TDP1 cell CPT inconclusive, 12-LOX inh inconclusive, TDP1 cell noCPT 20.6µM* and HT1080 IDH1KD tx 5.6%[9.24 µM].
`O=C1NCCCCC1Sc1ccc2c(c1)OCCCO2` (stereo unspecified) gave 12-LOX inh -7.1%.
For Cc1cc(-c2cn3ccccc3n2)c(C)n1-c1ccccc1 the results were HT1080-NT tox inconclusive, IL-1B inflam inh -10.7, TDP1 cell CPT inconclusive, 12-LOX inh inconclusive, TDP1 cell noCPT 16.4µM* and HT1080 IDH1KD tx inconclusive.

Bioassay records from PubChem BioAssay.
